Measured values taken from ChEMBL document CHEMBL4513146, “CO-ADD screening of Karazin Kharkiv National University (Ukraine) compounds”.
Potency and affinity values are given separately.

tested on: Klebsiella pneumoniae; conditions: Concentration 32 ug.mL-1;; ASSAY_TEST Inhibition of Bacterial Growth; detection method Absorption (OD600); MEDIA CAMHB; plate type 384well; NBS; CORNING #3640; time 18 hr

Row | SMILES | Inhibition [%]
1 | Cc1cc2nn(CC(=O)Nc3cccc(F)c3)c(=O)n2c(Nc2ccc(F)c(C)c2)n1 | 7.53
2 | CCc1cccc(NC(=O)Cn2nc3nc(N4CCCCCC4)ccn3c2=O)c1 | 14.42
3 | CC(C)c1ccc(Oc2nc3ccccc3n3c(=O)n(CC(=O)Nc4ccc5c(c4)OCO5)nc23)cc1 | 7.45
4 | Cc1cccc(N(C)C(=O)Cn2nc3cc(C)nc(Nc4ccc(F)c(C)c4)n3c2=O)c1 | 4.58
5 | CCc1nnc2c(=O)n(CC(=O)Nc3cc(Cl)ccc3Cl)c3ccccc3n12 | 6.11
6 | CCc1ccccc1NC(=O)Cn1nc2c(SC3CCCCC3)nccn2c1=O | 9.89
7 | Cc1ccc(-c2cc3c4nnc(SCC(=O)Nc5ccc(C#N)cc5)n4ccn3n2)cc1 | 4.89
8 | CCc1ccc(N(Cc2ccccc2F)S(=O)(=O)c2cccn3c(C)nnc23)cc1 | 6.64
9 | CCCCN(CC)c1ccc2nnc(CCc3nc(-c4ccc5c(c4)OCO5)no3)n2n1 | 3.82
10 | CCc1ccccc1Sc1nccn2c(=O)n(CC(=O)Nc3ccc(Br)cc3)nc12 | 22.46
11 | CC(C)c1nnc2c(=O)n(CC(=O)Nc3ccc(Br)cc3)c3ccccc3n12 | 14.25
12 | Cc1ccc(Oc2nccn3c(=O)n(CC(=O)Nc4ccc(Br)cc4)nc23)cc1 | 6.74
13 | CCc1cccc(NC(=O)Cn2nc3ccc(SC(C)(C)C)nn3c2=O)c1 | 16.66
14 | Cc1ccc(Cl)cc1NC(=O)CSc1nnc2c(=O)n(-c3ccccc3)ccn12 | 9.22
15 | O=C(Cn1nc2c3c4c(sc3ncn2c1=O)CCCC4)NCCc1ccc(Cl)cc1 | 9.47
16 | CC(C)(C)Sc1ccc2nn(CC(=O)Nc3ccc(Cl)cc3)c(=O)n2n1 | 16.93
17 | Cc1ccc(-c2ccc3nn(Cc4nc(-c5ccc(Cl)cc5)no4)c(=O)n3n2)cc1C | 7.1
18 | Cc1cc(C)c(NC(=O)Cn2nc3ccc(Sc4cccc(F)c4)nn3c2=O)c(C)c1 | 1.06
19 | Cc1cc(C)c(NC(=O)Cn2nc3c(SCc4ccc(Cl)cc4)nccn3c2=O)c(C)c1 | 8.66
20 | Cc1ccc(NC(=O)Cn2nc3c(Sc4ccccc4)nccn3c2=O)c(C)c1 | 7.2

Row | SMILES | Inhibition [%]
21 | O=c1c2sccc2n2c(=O)n(Cc3ccc(Cl)cc3)nc2n1Cc1cccs1 | -1.66
22 | O=C(Cn1nc2ccc(SCc3ccc(Cl)cc3)nn2c1=O)Nc1ccc(F)c(F)c1 | 3.9
23 | Cc1cccc(NC(=O)Cn2nc3c(SC4CCCCC4)nccn3c2=O)c1C | 7.9
24 | Cc1ccc(-c2cc3c4nnc(SCC(=O)Nc5cccc(Cl)c5C)n4ccn3n2)cc1 | -0.41
25 | O=C(CCc1nnc2ccc(-c3ccc(Cl)cc3)nn12)NCc1ccc(F)cc1Cl | 20.9
26 | Cc1cc2nn(CC(=O)Nc3cc(F)ccc3C)c(=O)n2c(Nc2ccc(F)cc2)n1 | 8.72
27 | COc1ccc(CN(c2ccc(OC)cc2)S(=O)(=O)c2ccc3nnc(C)n3c2)cc1 | 9.27
28 | Cc1cccc(Oc2nccn3c(=O)n(CC(=O)Nc4cccc(C(F)(F)F)c4)nc23)c1C | 9.81
29 | O=c1n(Cc2ccc3c(c2)OCO3)nc2c(S(=O)(=O)N3CCCC3)cccn12 | 5.42
30 | COc1ccc(NC(=O)Cn2nc3c4cc(-c5ccc(C)c(C)c5)nn4ccn3c2=O)cc1OC | 13.24
31 | O=c1c2nn(Cc3cccc(Cl)c3)c(=O)n2ccn1-c1ccccc1 | 1.75
32 | COc1cc(NC(=O)Cn2nc3c(Oc4ccccc4)nccn3c2=O)cc(OC)c1 | 11.9
33 | CCc1nnc2c(S(=O)(=O)N(Cc3cccc(OC)c3)c3ccccc3)cccn12 | 11.28
34 | O=S(=O)(c1ccc2nncn2c1)N(Cc1ccccc1F)c1cccc(F)c1 | -5.56
35 | COc1ccccc1N1CCN(C(=O)Cn2nc3ccc(-c4ccc(C)c(C)c4)nn3c2=O)CC1 | 9.25
36 | COc1ccc(CNC(=O)CCc2nnc3ccc(-c4ccccc4)nn23)cc1OC | 15.01
37 | Cc1ccc(-c2cc3c4nnc(SCC(=O)Nc5ccccc5Br)n4ccn3n2)cc1 | 5.31
38 | COc1cccc(-n2ccn3c(SCC(=O)Nc4cc(Cl)ccc4OC)nnc3c2=O)c1 | 5.24
39 | O=C(Cn1nc2c3cc(-c4ccc(Cl)cc4)nn3ccn2c1=O)Nc1ccc(F)cc1 | 10.41
40 | O=C(Cn1nc2ccc(SC3CCCCC3)nn2c1=O)NCc1ccc(Cl)cc1 | 12.01

tested on: Candida albicans; conditions: Concentration 32 ug.mL-1; ASSAY_TEST Inhibition of Fungal Growth; detection method Absorption (OD530)

Row | SMILES | Inhibition [%]
41 | Cc1cc2nn(CC(=O)Nc3cccc(F)c3)c(=O)n2c(Nc2ccc(F)c(C)c2)n1 | 6.76
42 | CCc1cccc(NC(=O)Cn2nc3nc(N4CCCCCC4)ccn3c2=O)c1 | 0.8
43 | CC(C)c1ccc(Oc2nc3ccccc3n3c(=O)n(CC(=O)Nc4ccc5c(c4)OCO5)nc23)cc1 | 1.68
44 | Cc1cccc(N(C)C(=O)Cn2nc3cc(C)nc(Nc4ccc(F)c(C)c4)n3c2=O)c1 | 2.18
45 | CCc1nnc2c(=O)n(CC(=O)Nc3cc(Cl)ccc3Cl)c3ccccc3n12 | 2.89
46 | CCc1ccccc1NC(=O)Cn1nc2c(SC3CCCCC3)nccn2c1=O | -0.63
47 | Cc1ccc(-c2cc3c4nnc(SCC(=O)Nc5ccc(C#N)cc5)n4ccn3n2)cc1 | 0.36
48 | CCc1ccc(N(Cc2ccccc2F)S(=O)(=O)c2cccn3c(C)nnc23)cc1 | 0.88
49 | CCCCN(CC)c1ccc2nnc(CCc3nc(-c4ccc5c(c4)OCO5)no3)n2n1 | 3.29
50 | CCc1ccccc1Sc1nccn2c(=O)n(CC(=O)Nc3ccc(Br)cc3)nc12 | 14.92
51 | CC(C)c1nnc2c(=O)n(CC(=O)Nc3ccc(Br)cc3)c3ccccc3n12 | 2.31
52 | Cc1ccc(Oc2nccn3c(=O)n(CC(=O)Nc4ccc(Br)cc4)nc23)cc1 | 10.23
53 | CCc1cccc(NC(=O)Cn2nc3ccc(SC(C)(C)C)nn3c2=O)c1 | 3.39
54 | Cc1ccc(Cl)cc1NC(=O)CSc1nnc2c(=O)n(-c3ccccc3)ccn12 | 2.4
55 | O=C(Cn1nc2c3c4c(sc3ncn2c1=O)CCCC4)NCCc1ccc(Cl)cc1 | 7.92
56 | CC(C)(C)Sc1ccc2nn(CC(=O)Nc3ccc(Cl)cc3)c(=O)n2n1 | 5.49
57 | Cc1ccc(-c2ccc3nn(Cc4nc(-c5ccc(Cl)cc5)no4)c(=O)n3n2)cc1C | 1.35
58 | Cc1cc(C)c(NC(=O)Cn2nc3ccc(Sc4cccc(F)c4)nn3c2=O)c(C)c1 | 2.95
59 | Cc1cc(C)c(NC(=O)Cn2nc3c(SCc4ccc(Cl)cc4)nccn3c2=O)c(C)c1 | 25.19
60 | Cc1ccc(NC(=O)Cn2nc3c(Sc4ccccc4)nccn3c2=O)c(C)c1 | 3.33

Row | SMILES | Inhibition [%]
61 | O=c1c2sccc2n2c(=O)n(Cc3ccc(Cl)cc3)nc2n1Cc1cccs1 | 32.28
62 | O=C(Cn1nc2ccc(SCc3ccc(Cl)cc3)nn2c1=O)Nc1ccc(F)c(F)c1 | 20.34
63 | Cc1cccc(NC(=O)Cn2nc3c(SC4CCCCC4)nccn3c2=O)c1C | -1.44
64 | Cc1ccc(-c2cc3c4nnc(SCC(=O)Nc5cccc(Cl)c5C)n4ccn3n2)cc1 | 0.76
65 | O=C(CCc1nnc2ccc(-c3ccc(Cl)cc3)nn12)NCc1ccc(F)cc1Cl | 0.76
66 | Cc1cc2nn(CC(=O)Nc3cc(F)ccc3C)c(=O)n2c(Nc2ccc(F)cc2)n1 | 0.87
67 | COc1ccc(CN(c2ccc(OC)cc2)S(=O)(=O)c2ccc3nnc(C)n3c2)cc1 | 0.4
68 | Cc1cccc(Oc2nccn3c(=O)n(CC(=O)Nc4cccc(C(F)(F)F)c4)nc23)c1C | 16
69 | O=c1n(Cc2ccc3c(c2)OCO3)nc2c(S(=O)(=O)N3CCCC3)cccn12 | 0.37
70 | COc1ccc(NC(=O)Cn2nc3c4cc(-c5ccc(C)c(C)c5)nn4ccn3c2=O)cc1OC | 0.2
71 | O=c1c2nn(Cc3cccc(Cl)c3)c(=O)n2ccn1-c1ccccc1 | 6.73
72 | COc1cc(NC(=O)Cn2nc3c(Oc4ccccc4)nccn3c2=O)cc(OC)c1 | -1.97
73 | CCc1nnc2c(S(=O)(=O)N(Cc3cccc(OC)c3)c3ccccc3)cccn12 | 4.76
74 | O=S(=O)(c1ccc2nncn2c1)N(Cc1ccccc1F)c1cccc(F)c1 | 2.89
75 | COc1ccccc1N1CCN(C(=O)Cn2nc3ccc(-c4ccc(C)c(C)c4)nn3c2=O)CC1 | -0.19
76 | COc1ccc(CNC(=O)CCc2nnc3ccc(-c4ccccc4)nn23)cc1OC | -1.16
77 | Cc1ccc(-c2cc3c4nnc(SCC(=O)Nc5ccccc5Br)n4ccn3n2)cc1 | 5.08
78 | COc1cccc(-n2ccn3c(SCC(=O)Nc4cc(Cl)ccc4OC)nnc3c2=O)c1 | 13.1
79 | O=C(Cn1nc2c3cc(-c4ccc(Cl)cc4)nn3ccn2c1=O)Nc1ccc(F)cc1 | 1.82
80 | O=C(Cn1nc2ccc(SC3CCCCC3)nn2c1=O)NCc1ccc(Cl)cc1 | 5.78
